Screening results from PubChem.
A selection: hits, their analogues and other compounds. The true share with any hit is near 7%.
GRIN3A LBD mod – modulates the human NR3A ligand-binding domain. NR3A LBD differential scanning fluorimetry, Tm shift; 0% = protein alone, 100% = glycine-bound protein. Tm shift relative to glycine control, % at 25 µM. hit rate 2.5% among 340,000. AID 1259313;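 active means melting temperature shift of at least 10% of the positive control shift, at one fixed dose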
rCAG RNA binder – molecules binding r(CAG) RNA repeats. r(CAG) RNA repeat, TO-PRO-1 dye displacement fluorescence. inhibition, % at 3 µM. hit rate 1.3% among 370,000. AID 651821;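 active means inhibition above the plate cutoff, the mean of all test compounds on that plate plus 3 SD, cut at about 35% in these data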;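 further: 0% = DMSO alone and 100% = 100 µM mitoxantrone as full dye displacement; higher means more dye released from RNA so lower well fluorescence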
AHR act – activates the human aryl hydrocarbon receptor; P35869; AHR-responsive luciferase reporter cells, luminescence; activation, % at 5 µM; hit rate 2.5% among 320,000; AID 2796; in the data active means activation above about 47%;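 further: 0% = vehicle wells and 100% = reference agonist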
ADAM10 inh – inhibitors of human ADAM10 | AID 720582 | recombinant ADAM10, EDANS/DABCYL FRET peptide cleavage, 3 h | inhibition, % at 7 µM | O14672 | hit rate 0.62% among 370,000;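 active means inhibition above a per-campaign cutoff equal to the mean of compounds falling between control-based bounds plus 3 SD, cut at about 20% in these data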;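 further: 0% = DMSO wells while the 100% control is not disclosed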
Target sequence (O14672 214-748 limits assumed): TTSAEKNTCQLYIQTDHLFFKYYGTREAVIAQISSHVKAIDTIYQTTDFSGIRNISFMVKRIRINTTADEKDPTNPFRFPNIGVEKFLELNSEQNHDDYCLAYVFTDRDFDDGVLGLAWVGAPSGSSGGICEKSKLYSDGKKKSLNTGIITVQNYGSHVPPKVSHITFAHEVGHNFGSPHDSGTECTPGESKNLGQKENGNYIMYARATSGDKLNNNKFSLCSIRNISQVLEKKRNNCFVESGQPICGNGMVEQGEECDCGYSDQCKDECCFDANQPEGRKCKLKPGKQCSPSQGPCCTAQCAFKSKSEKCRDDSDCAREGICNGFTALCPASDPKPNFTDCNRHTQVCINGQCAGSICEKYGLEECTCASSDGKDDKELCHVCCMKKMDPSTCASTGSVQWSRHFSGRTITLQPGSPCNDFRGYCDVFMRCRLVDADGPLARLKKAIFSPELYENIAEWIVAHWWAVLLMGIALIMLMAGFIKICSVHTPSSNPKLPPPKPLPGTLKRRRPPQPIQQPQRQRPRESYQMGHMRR
ADAM17 inh – inhibitors of human ADAM17. recombinant ADAM17, EDANS/DABCYL FRET peptide cleavage. inhibition, % at 6.95 µM. hit rate 0.83% among 370,000;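 active means inhibition above the mean of compounds lying between control limits plus 3 SD, set per campaign, cut at about 8.5% in these data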;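 further: 0% = DMSO-only wells as the low control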
proKLK7 act – activates the human kallikrein-7 zymogen | P49862 | purified proKLK7, EDANS-DABCYL substrate fluorescence; 100% is mature enzyme control, 0% vehicle | activation, % at 7 µM | hit rate 0.9% among 370,000;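 active means activation above the mean of all tested compounds plus 3 SD, computed per campaign excluding outliers beyond control limits, cut at about 13% in these data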
ADAM10 confirm – human ADAM10 inhibition, confirmation. shares compounds with ADAM10 inh. inhibition, % at 6.95 µM. AID 743208. ADAM10 QFRET peptide cleavage, EDANS fluorescence. hit rate 1% among 2,100;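 active means inhibition above about 20% chosen separately for each screening run, limit read from the data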;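 further: 0% = DMSO wells and 100% = marimastat wells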
ADAM17 counter – inhibits human ADAM17 in ADAM10 exosite counter-screen. shares compounds with ADAM10 inh. ADAM17 QFRET peptide cleavage, EDANS fluorescence. hit rate 0.5% among 2,100. AID 743214. inhibition, % at 6.95 µM;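 active means mean triplicate inhibition above the solvent-only control wells' mean plus 3 SD, cut at about 12% in these data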;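 further: 0% = DMSO wells and 100% = marimastat wells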
ADAM10 ctr – counter-screen for ADAM17 exosite inhibitors: inhibitors of human ADAM10 | shares compounds with ADAM17 inh | recombinant ADAM10, EDANS/DABCYL FRET peptide cleavage, 3 h | inhibition, % at 6.95 µM | hit rate 47% among 2,900 | AID 743256;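 active means mean inhibition over the triplicate runs exceeds the activity threshold set in the earlier primary screen, cut at about 20% in these data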;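 further: 0% = DMSO wells and 100% = marimastat wells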
ADAM17 confirm – human ADAM17 inhibition, confirmation; hit rate 65% among 2,900; shares compounds with ADAM17 inh; inhibition, % at 6.95 µM; recombinant ADAM17, EDANS/DABCYL QFRET peptide cleavage;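 active means mean inhibition across replicates above the hit cutoff set in the primary screen, cut at about 8.5% in these data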;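 further: 0% = DMSO wells and 100% = marimastat wells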
* marks the source's active call; other numbers are inactive results; . = not tested or not shown.

SMILES	GRIN3A LBD mod	rCAG RNA binder	AHR act	ADAM10 inh	ADAM17 inh	proKLK7 act	ADAM10 confirm	ADAM17 counter	ADAM10 ctr	ADAM17 confirm
O=C(Nc1ccc2c(c1)OCO2)OC1CCC12CCCCC2 (centres undefined)	.	4	.	7	4	0	.	.	.	.
CN(C(=O)c1cccc(NC(=O)Cc2ccc(NC(=O)C3CCN(S(=O)(=O)c4cccc([N+](=O)[O-])c4)CC3)cc2)c1)C1CCC1	-6	15	.	20*	12*	1	0	0	24*	8.9*
COc1cccc(-n2c(SCC(=O)NC3CC3)nc3ccccc3c2=O)c1	.	6	.	3	-1	0	.	.	.	.
COC(=O)[C@]12C[C@H](CC(=O)NCCC(C)C)C(=O)N(Cc3cccc4ccccc34)C1=C[C@H](C(C)C)O[C@@H]2C1CC1	.	0	.	20*	8.6*	1	12	4	34*	22*
CCn1c(Cc2cccs2)nnc1SCC(=O)Nc1cccc2ccccc12	.	3	.	-6	-2	0	.	.	.	.
O=C(CNC(=O)C1CCCCC1)NCc1ccco1	2	2	0	-2	-4	0	.	.	.	.
CC(C)C[C@@H](CCCc1ccccc1)CCC(=O)N(c1ccccc1)c1ccccc1	.	2	.	-14	-4	0	.	.	.	.
O=C(OC12CCCN(C1)/C(=C/c1cccc(Cl)c1)C2)c1ccno1 (centres undefined)	.	3	.	4	0	0	.	.	.	.
CCOc1ccc(/C=N/NC(=O)c2nnn(-c3nonc3N)c2-c2ccc(OCC)cc2)cc1	2	4	7	-2	1	-10	.	.	.	.
O=C(CNc1ccc(C(F)(F)F)cc1)Nc1cccc(S(=O)(=O)N2CCCCC2)c1	.	7	.	22*	9.8*	0	7	2	54*	27*
O=C(Nc1ccccc1)C1=C[C@@H](c2ccc(C(F)(F)F)cc2)C[C@@H](OCc2ccc(CO)cc2)O1	5	9	2	27*	11*	1	7	3	13	10*
Cc1cc(C)nc(NC(=NCCc2c[nH]c3ccccc23)NC(=O)Nc2cccc([N+](=O)[O-])c2)n1	-12	9	12	-7	0	0	.	.	.	.
O=C(N/N=C/c1ccc(F)cc1)c1ccccc1	-17	5	8	2	1	-1	.	.	.	.
O=C(/C=C/c1ccccc1)NNC(=O)c1cccs1	-1	-1	12	5	-4	0	.	.	.	.
COc1ccc(C(=O)Nc2cc(Cl)c(Br)cc2C(=O)O)cc1	.	.	.	3	-1	.	.	.	.	.
O=C(N/N=C/c1ccc(Br)o1)/C(=C/c1ccc([N+](=O)[O-])cc1)NC(=O)c1ccccc1	-2	26	6	31*	13*	-1	2	1	32*	17*
Fc1ccccc1Cn1ccc2ccc(-c3ccc4ccn(Cc5ccccc5F)c4c3)cc21	.	10	.	2	-3	-4	.	.	.	.
COc1ccc(S(=O)(=O)Nc2ccc(C)cc2)cc1N(C)S(=O)(=O)c1ccc(Cl)cc1	0	10	-1	32*	19*	0	7	2	40*	21*
COc1ccc(C2CC(c3ccccc3)=NN2C(=O)COC(=O)c2cccnc2Cl)cc1 (centres undefined)	-4	-1	2	20*	8.9*	1	5	1	14	9.3*
Cc1cc(C(=O)Nc2cccc(C(=O)O)c2)c(C)o1	-1	0	2	-9	-3	-1	.	.	.	.
CCOC(=O)[C@]12CCC=C1N(Cc1ccc3c(c1)OCO3)C(=O)[C@H](CC(=O)N1CCC(c3ccccc3)CC1)C2	.	6	.	10	4	0	.	.	.	.
COC(=O)N/N=C/c1c(C)nn(-c2cccc(Cl)c2)c1Cl	1	-5	-10	-6	1	0	.	.	.	.
CC(C)C1S/C(=N/N=C/c2cccs2)NC1=O (centres undefined)	0	6	7	29*	9.4*	0	1	0	8	5
Cc1cc(C)n(Cc2ccc(NC(=O)c3ccc(COc4ccccc4Br)cc3)cc2)n1	10*	12	-12	29*	11*	-1	10	4	17	12*
COc1cc(/C=C2\C(=O)ON=C2c2ccccc2)cc(Cl)c1O	-9	7	3	-6	-1	0	.	.	.	.
CCCCOCCCNC(=O)C[C@@H]1C[C@@]2(C(=O)OC)CC(C)(C)CC=C2N(Cc2cccc3ccccc23)C1=O	.	7	.	22*	13*	0	8	2	27*	16*
CCOC(=O)[C@@]12CN(C(=O)OC(C)(C)C)CC=C1N(Cc1ccc(OC)cc1)C(=O)[C@H]2CC(=O)NCCCCc1ccccc1	.	1	.	22*	8.7*	1	6	2	19	10*
O=C(/C=C/C=C/c1ccccc1)CC1(O)C(=O)N(CCc2ccccc2)c2ccccc21 (centres undefined)	-8	1	14	21*	9.3*	1	5	3	36*	19*
CC(=O)n1cc([C@@H]2C=C(C(=O)Nc3ccccc3)O[C@H](OCc3ccc(CO)cc3)C2)c2ccccc21	-4	7	21	31*	8.9*	0	7	3	13	14*
